HP1b binding inh: blocks HP1-beta chromodomain binding to methylated histone tails; AlphaScreen HP1-beta / biotin-H3K9me3 peptide binding; Potency, µM (titrated, usually from 114 µM), inactives show at the top dose activity change, negative = inhibition, most hits filed as inhibitors; actives 0.56% (n = 390,000); note: potency is the fitted concentration of half-maximal effect; nearly all actives have a fitted effect of over 70% in size
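HP1-beta protein (50 nM final) preincubated 30 min at room temperature with biotinylated H3(1-18)K9me3 peptide (50 nM) in PBS pH 7.4, 0.01% Tween-20, then compound added for 30 min. AlphaScreen streptavidin donor/nickel chelate acceptor beads (10 ug/mL final), 30 min dark, luminescence read.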
JMJD2A Tudor: JMJD2A Tudor domain (human) inhibition; AlphaScreen JMJD2A-Tudor / H3K4me3 peptide binding; Potency, µM (doses to about 114 µM), without a hit: at the highest dose activity change, negative = inhibition, actives largely listed as inhibitors; actives 4.4% (n = 390,000); AID 504339; note: potency is the fitted concentration of half-maximal effect; % is set by controls: 0 for no effect and ±100 for the full control effect; nearly all actives have a fitted effect of over 50% in size
BAZ2B block: inhibitors of human BAZ2B bromodomain; Q9UIF8; AlphaScreen BAZ2B-H3K14Ac peptide displacement; Potency, µM (top dose mostly 114 µM), inactives show top-dose activity change, negative = inhibition, most hits filed as inhibitors; actives 4.4% (n = 360,000); AID 504333; note: potency is the fitted concentration of half-maximal effect; % is set by controls: 0 for no effect and ±100 for the full control effect; nearly all actives have a fitted effect of over 60% in size
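AlphaScreen luminescence quantifies BAZ2B engagement of H3K14Ac peptide; the protein and biotinylated peptide are both at 50 nM final, buffer PBS pH 7.4 with 0.01% Tween-20, all steps at room temperature.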
CtBP-E1A inh: CtBP/E1A binding inhibition; actives 0.49% (n = 340,000); AID 651724; AlphaScreen GST-E1A/His-CtBP binding, 1536-well; active compounds read low; activity change, % (no concentration beside the values); in the data active = activity change below about -65%; inconclusive = mostly about -30% to -63%; note: % is set by controls: 0 for no effect and ±100 for the full control effect
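AlphaScreen with 125 nM GST-E1A and 125 nM His-CtBP (5X stocks) in Tris pH 8.0, 300 mM NaCl, BSA, Tween 20, TCEP. Compounds preincubated 2 h at 37 deg C, then glutathione donor/nickel acceptor beads added for 1 h at 37 deg C in dark.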
Six1-Eya2 blk: Six1/Eya2 interaction inhibition; AlphaScreen GST-Six1/His-Eya2 binding, biochemical; active compounds read low; actives 0.56% (n = 360,000); Q15475+O00167; activity change, % (no concentration beside the values); in the data active = activity change below about -65%; inconclusive = mostly about -30% to -63%; note: % is set by controls: 0 for no effect and ±100 for the full control effect
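AlphaScreen with GST-Six1 and His-Eya2 (5X mix: 250 nM and 500 nM), glutathione donor and nickel acceptor beads; buffer 50 mM Tris pH 8.0, 300 mM NaCl, 1 mM TCEP; 1 h at 37 C in the dark.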
TDP1 inh: inhibitors of human tyrosyl-DNA phosphodiesterase TDP1; Q9NUW8; recombinant TDP1, AlphaScreen DNA substrate cleavage; Potency, µM (top dose mostly 130 µM), for inactives: top-dose activity change, negative = inhibition, actives largely listed as inhibitors; actives 0.28% (n = 350,000); AID 485290; note: potency is the fitted concentration of half-maximal effect; % is set by controls: 0 for no effect and ±100 for the full control effect; nearly all actives have a fitted effect of over 40% in size
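Signal: AlphaScreen proximity between streptavidin donor and anti-FITC acceptor beads on intact substrate. Reaction: Tdp1 1 nM, substrate 15 nM final, 5 min RT after 15 min compound preincubation.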
Numbers without * were called inactive; u = inconclusive; x = not tested or not shown; [ ] = another dose, or the depositor's remark. Shown are actives, neighbours in structure and some others; about 5.3% of the full set was active somewhere. Unless noted, calls come from the whole dose curve; as a rule, active = well fitted inhibition curve with a large enough effect; inconclusive = small, poorly fitted or top-dose-only effect; inactive = no such curve, though single readings can be large or run the other way.

SMILES	HP1b binding inh	JMJD2A Tudor	BAZ2B block	CtBP-E1A inh	Six1-Eya2 blk	TDP1 inh
C=CCNC1=C(Cl)C(=O)c2ccccc2C1=O	50µM*	45µM*	32µM*	-2	u	9%
Cc1cc(C)cc(OCC(=O)Nc2ccc(S(=O)(=O)Nc3onc(C)c3C)cc2)c1	32%	-22%	-7%	x	x	-7%[12.3 µM]
COC(=O)c1ccc(C(=O)OC)c(NC(=O)N2CC3CCCN3c3ccccc32)c1 (stereo unspecified)	-17%	u	25µM*	x	x	11%
CC1Cc2cc(/C(O)=C3/C(=O)C(=O)N(CCCn4ccnc4)C3c3ccco3)ccc2O1 (stereo unspecified)	-6%	32µM*	u	-1	2	-4%
COc1ccc(C2/C(=C(/O)c3ccc(C)cc3)C(=O)C(=O)N2c2ccccn2)cc1 (stereo unspecified)	3%	-22%	-13%	7	1	x
CC(NC(=O)c1ccc2c(c1)CCN2S(=O)(=O)c1ccccc1)c1ccccc1 (stereo unspecified)	28%	-3%	5%	x	x	0%
Cc1c(NC(=O)C(F)(F)F)ccc2nc3c(=O)n(C)c(=O)n(C)c3nc12	21%	-18%	-5%	x	x	3%
CS(=O)(=O)N1CCN(c2ccc([N+](=O)[O-])c(NCc3ccc(Cl)cc3)c2)CC1	8%	89µM*	u	-8	2	0%
COc1cnc(-c2ccccn2)nc1Oc1cccc(Cl)c1	32%	-24%	45µM*	u	u	10%
COc1ccccc1-c1nnc2sc(-c3cnccn3)nn12	-2%	50µM*	-38%	-24	-6	-5%
Clc1ccccc1CSc1nnc(-c2ccccn2)n1Cc1ccco1	0%	56µM*	56µM*	-17	-16	0%
CC(=O)/C(=N/Nc1cccc(C)c1)N1CCOCC1	6%	89µM*	u	2	0	10%
CCC(=O)N1CCc2cc(Br)cc(S(=O)(=O)CCC(=O)Nc3ccc(Cl)cc3)c21	29%	-2%	-2%	x	x	-6%
CCc1nnc(NS(=O)(=O)c2ccc(NC(=S)NC(=O)/C=C/c3ccccc3)cc2)s1	-29%	79µM*	u	5	-17	x
O=C1CN(S(=O)(=O)c2c(F)cccc2F)CCN1S(=O)(=O)c1ccc2c(c1)OCCO2	x	-5%	x	x	x	-2%
Cc1cccc(C)c1OCC(=O)N(Cc1ccc(Cl)cc1)CC1CCCO1 (stereo unspecified)	54%	12%	42%	x	x	-7%
COc1ccccc1CNC(=O)CSC1=Nc2ccccc2N=C(c2ccc(F)cc2)C1	11%[57 µM]	-12%	-6%	x	x	2%
CCOC(=O)c1cc2ccc(OC)cc2oc1=O	12%	1%	2%	2	5	8%
CCN(CC)c1ccc(C(=O)N2CCc3c([nH]c4ccccc34)C2c2ccc(F)cc2)cc1 (stereo unspecified)	-2%[57 µM]	u	-34%	x	x	5%
COc1ccc(C=NNc2nc3c([nH]2)c(=O)n(C)c(=O)n3C)cc1	12%[57 µM]	-7%	x	-2	0	x
CC(=O)N1CCOc2cc(S(=O)(=O)Nc3c(C)cccc3C(C)C)c(Cl)cc21	30%	-20%	-2%	x	x	8.9µM*
Nc1nnnn1/N=C/c1cc(Cl)cc(Cl)c1O	16%	40µM*	-3%	-17	-20	x
CC1CCCC(NCC(O)COC(c2ccc(F)cc2)c2ccc(F)cc2)C1C (stereo unspecified)	u	1µM*	u	-1	2	1%
Cc1ccc(NC(=O)CN2C(=O)c3ccccc3Sc3ccc(C(=O)N4CCOCC4)cc32)cc1F	35%	-18%	-3%	x	x	-4%
CCOC(=O)c1c(C)[nH]c(C(=O)N/N=C/c2cc([N+](=O)[O-])ccc2O)c1C	-4%	79µM*	45µM*	u	u	5%
Cc1ccccc1C1c2[nH]c3ccccc3c2CCN1Cc1cccn1-c1ncccn1 (stereo unspecified)	-11%	u	25µM*	x	-18	7%
